From PubChem BioAssay AID1619 (SRMLSC, 2009)
Hit rate of the full screen: of about 220,000 compounds, about 830 (0.38%) were called active. The list is a sample of the results. Potency and affinity values are given separately. A number with no mark means an inactive call.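 The calls were made as follows: active = compound inhibiting the enzyme by more than half at any dose during confirmatory dose-response retesting; inconclusive = strong single-dose inhibitors picked by rank but not retested; inactive = the rest.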 Non-standard residues stand in square brackets, D forms with d. Residues, ends and D or L forms follow the SMILES beside them. ξ: configuration not given here. *: point of attachment. Cbz = O=C(OCc1ccccc1)*; OBn = c1ccc(CO*)cc1; ξP = O=C(O)C1CCCN1

Each compound was assayed against Leucine aminopeptidase (Plasmodium falciparum (isolate 3D7)) (UniProt Q8IL11) (assay: P. falciparum M17LAP inhibitors, primary screen, biochemical, fluorogenic H-Leu-NHMec substrate, 1536-well (AID 1619;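 also: plate controls were full reaction with DMSO carrier for no effect and no enzyme background for full effect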)). Conditions: recombinant M17LAP, H-Leu-NHMec fluorogenic kinetic assay; at 30 µM; hits give high values.
Sequence of Leucine aminopeptidase (Plasmodium falciparum (isolate 3D7)) (Q8IL11 whole entry, looked up): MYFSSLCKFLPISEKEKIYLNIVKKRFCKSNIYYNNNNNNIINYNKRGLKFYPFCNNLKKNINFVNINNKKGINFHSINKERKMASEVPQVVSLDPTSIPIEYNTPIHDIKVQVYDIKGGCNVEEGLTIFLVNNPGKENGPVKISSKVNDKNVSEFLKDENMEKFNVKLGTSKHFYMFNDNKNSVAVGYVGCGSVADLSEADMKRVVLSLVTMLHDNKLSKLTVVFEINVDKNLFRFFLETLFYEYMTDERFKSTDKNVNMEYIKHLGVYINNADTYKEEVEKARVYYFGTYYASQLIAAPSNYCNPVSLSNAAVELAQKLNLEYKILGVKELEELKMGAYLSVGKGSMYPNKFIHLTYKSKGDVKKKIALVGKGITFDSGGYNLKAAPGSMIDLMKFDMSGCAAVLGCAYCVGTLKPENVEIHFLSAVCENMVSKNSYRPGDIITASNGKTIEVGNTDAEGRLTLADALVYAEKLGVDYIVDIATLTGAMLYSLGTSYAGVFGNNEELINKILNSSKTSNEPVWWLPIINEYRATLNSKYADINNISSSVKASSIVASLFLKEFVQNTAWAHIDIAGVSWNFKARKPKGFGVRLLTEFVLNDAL

Row | Compound | inhibition
1 | O=C(CNC(=O)c1ccccc1)NCC(=O)OCc1ccccc1Cl | -2.59%
2 | O=C(CN(c1ccccc1)S(=O)(=O)c1ccc(F)cc1)NC1CCS(=O)(=O)C1 (configuration not stated) | 8.02%
3 | CCOc1ccc(CC(=O)N2CCN=C2SCc2ccc([N+](=O)[O-])cc2)cc1 | -3.75%
4 | Cc1cc(C)c2cc(C(=O)N3CCC(Cc4ccccc4)CC3)[nH]c2c1 | -4.41%
5 | COC(=O)c1ccc(C(=O)OC)c(NC(=O)CSc2cccc[n+]2[O-])c1 | -1.81%
6 | Cc1ccc(-c2csc(/C(C#N)=C(\O)CCl)n2)cc1 | 6.37%
7 | Cc1ccc(C2C(C#N)=C(N)Oc3nc(-c4ccccc4)[nH]c32)o1 (configuration not stated) | 94%
8 | N#CC1=C(N)Oc2cc3ccccc3cc2C1c1cccnc1 (configuration not stated) | 0.21%
9 | Cc1ccc(-c2c(C#N)c(N)nc3c2CCCC3)s1 | 9.55%
10 | CC(=O)c1nn(-c2cccc(Cl)c2)cc1C(=O)c1ccco1 | -0.97%
11 | CC(=O)c1cc(Cl)ccc1OC(=O)c1ccco1 | -7.24%
12 | CN(C)CCNC(=O)C(c1ccccc1)c1ccccc1 | 4.43%
13 | COc1cccc(C(=O)NNC(=O)C(=O)N2CCCCC2)c1 | 5.57%
14 | O=C(Nc1ccc(C(=O)O)cc1)/C(=C\c1ccc2c(c1)OCO2)NC(=O)c1ccc(Br)o1 | 12%
15 | O=C(Nc1cccc(C(=O)O)c1)/C(=C/c1ccc2c(c1)OCO2)NC(=O)c1cccc(Br)c1 | 51.7%
16 | COCCn1nnnc1C(c1ccccc1OC)N1CCN(c2ccccc2F)CC1 (configuration not stated) | 0.44%
17 | O=C(Cc1ccccc1)N1CCCC(c2nc(-c3ccc(S(=O)(=O)N4CCCC4)cc3)no2)C1 (configuration not stated) | 0.8%
18 | O=C(O)CCn1cc(/C=C/C(=O)c2ccc(Cl)cc2)c(-c2ccc(Br)cc2)n1 | 31.8%
19 | O=C(O)CCn1cc(/C=C/C(=O)c2ccc(Cl)cc2)c(-c2cccc(Br)c2)n1 | 6.04%
20 | Nc1nonc1C(=O)N/N=C/c1cccc([N+](=O)[O-])c1 | 39.7%
21 | CN(C)c1ccc(/C=N/NC(N)=S)cc1[N+](=O)[O-] | -6.38%
22 | CCCNS(=O)(=O)c1ccc(N2CCCC2=O)c([N+](=O)[O-])c1 | -2.44%
23 | CC(C)N(C(=O)C1CC(=O)OC12CCCCC2)C(C)C (configuration not stated) | -0.49%

Row | Compound | inhibition
24 | CCC(=O)Nc1c(-c2ccc(OC)cc2)c(=O)c2ccccc2n1C | 0.6%
25 | Cc1ccc(NS(=O)(=O)Cc2ccccc2)nc1 | -10.1%
26 | O=S(=O)(Cc1ccccc1)Nc1ccc(Br)cn1 | 8.11%
27 | Cc1nc2c(cc1C(=O)N/N=C/c1ccc(O)c(O)c1)c(=O)n(C)c(=O)n2C | 13.8%
28 | Cc1ccccc1N1C(=O)CC2(CCCC2)CC1=O | -2.41%
29 | Cc1ccc(/C=C2\NC(=S)NC2=O)cc1[N+](=O)[O-] | -1.94%
30 | CN(C)c1ccc(/C=N/N=C(N)N)cc1[N+](=O)[O-] | 58.3%
31 | COc1cc(/C=N/NC(N)=O)ccc1OC(=O)c1ccc(C)cc1 | -1.66%
32 | Cc1ccc(-n2nnc3c(=O)n(CC(=O)N4CCC(C)CC4)cnc32)cc1 | 13.8%
33 | OC1COC(OCC2OC(OCc3ccccc3)C(O)C(O)C2O)C(O)C1O (configuration not stated) | -0.69%
34 | Cc1ccc(C(=O)O/N=C(\c2ccccc2)c2cccnc2)cc1 | -5.37%
35 | CC1(C)N(O)CC(c2cccs2)=[N+]1[O-] | 39.9%
36 | CC(=O)C1(C)N(O)C(C)(C)C(c2cccs2)=[N+]1[O-] (configuration not stated) | 11.1%
37 | NNC(=O)c1ccc(COc2ccc3ccccc3c2)o1 | 7.87%
38 | COc1cc(/C=N/N2C(=O)C3C4C=CC(CC4)C3C2=O)ccc1O (configuration not stated) | 18.2%
39 | COc1cc(/C=N/N2C(=O)c3ccccc3C2=O)ccc1O | 10.3%
40 | O=C1C2C3C=CC(CC3)C2C(=O)N1/N=C/c1ccc(O)cc1 (configuration not stated) | 12.3%
41 | O=C1c2ccccc2C(=O)N1/N=C/c1ccc(O)c(O)c1O | 9.31%
42 | O=C(Cn1cnc2c(cnn2-c2ccccc2)c1=O)NC1CCCC1 | -1.27%
43 | O=C(Nc1cccnc1)c1ccccc1O | 8.37%
44 | CCN(C(=O)COC(=O)c1cc(-c2ccccc2)nn1-c1ccccc1)C1CCS(=O)(=O)C1 (configuration not stated) | -0.44%
45 | O=C(CSc1nnc(-c2cccs2)n1-c1ccccc1)Nc1ccccc1 | 8.55%
46 | COc1ccc(NC(=O)CSc2nnc(-c3cccs3)n2-c2ccccc2)cc1 | 0.69%

Row | Compound | inhibition
47 | CCOC(=O)C1=C(O)C(=O)N(c2ccc(S(N)(=O)=O)cc2)C1c1cccc([N+](=O)[O-])c1 (configuration not stated) | 0.08%
48 | O=C(C1=C(O)C(=O)N(CCN2CCOCC2)C1c1ccncc1)c1ccco1 (configuration not stated) | 17.6%
49 | Cc1nnc(SC(C)C(=O)Nc2c(C)n(C)n(-c3ccccc3)c2=O)n1N (configuration not stated) | 11.1%
50 | Cc1c(NC(=O)CSc2nnc(Nc3ccccc3)s2)c(=O)n(-c2ccccc2)n1C | 20.1%
51 | Cc1ccc(SC(C)C(=O)Nc2c(C)n(C)n(-c3ccccc3)c2=O)cc1 (configuration not stated) | -0.12%
52 | Cc1c(NC(=O)C(C)Sc2ccccc2)c(=O)n(-c2ccccc2)n1C (configuration not stated) | 8.89%
53 | O=C(O)CCn1c(C2CCCCC2)nc2ccccc21 | 10.6%
54 | O=C(CSCc1cccc(CSCC(=O)Nc2ccccc2)n1)Nc1ccccc1 | 6.32%
55 | CCc1cccc(NC(=O)CCSCCC(=O)Nc2cccc(CC)c2)c1 | 10.7%
56 | CC(C)OC(=O)CSc1ncnc2c1cnn2-c1ccccc1 | -11.6%
57 | S=C(NCc1ccco1)Nc1ccccc1Cl | 2.12%
58 | Cc1cc(NS(=O)(=O)c2ccc(NC(=O)c3cnc4sccn4c3=O)cc2)nc(C)n1 | -3.04%
59 | Cc1noc(NS(=O)(=O)c2ccc(NC(=O)c3cnc4scc(C)n4c3=O)cc2)c1C | 49.8%
60 | Cc1cc(C)nc(NS(=O)(=O)c2ccc(NC(=O)CN3C(=O)c4ccccc4C3=O)cc2)n1 | 8.34%
61 | COc1cc(NS(=O)(=O)c2ccc(NC(=O)CN3C(=O)c4ccccc4C3=O)cc2)nc(OC)n1 | 45.7%
62 | CN1C(=O)CS(=O)c2ccc(C(=O)NCCC3=CCCCC3)cc21 (configuration not stated) | -0.02%
63 | CCC(=O)N(Cc1ccc(C)cc1)Cc1cc2cc3c(cc2[nH]c1=O)OCO3 | -7.35%
64 | O=C(c1ccccc1)N1CCN(C(=O)c2ccccc2)C1c1ccccc1 | -9.12%
65 | Cc1cccc(NC(=O)CSCc2nc3c(nnn3Cc3ccc(F)cc3)c(=O)[nH]2)c1C | 22.9%
66 | O=C(CSCc1nc2c(nnn2Cc2ccc(F)cc2)c(=O)[nH]1)Nc1c(Cl)cc(Cl)cc1Cl | 30.5%
67 | CN1CCN(C(=O)C2=C[C@@H](c3ccccc3)C[C@@H](OCCCCO)O2)CC1 | 2.48%
68 | COc1ccc(Br)cc1/C=N/Nc1cccc(C(=O)O)c1 | 25%
69 | C=CCOc1c(CNc2cccc(C(=O)O)c2)cccc1OC | 1.85%

Row | Compound | inhibition
70 | O=C(NNC(=O)C1[C@H]2CCCC[C@@H]12)Nc1cccc2ccccc12 (some centres not stated) | 0.58%
71 | C/C(=N/OC(=O)c1c(F)cccc1F)c1nccs1 | -5.2%
72 | CC(=O)C1=C(O)C(=O)N(c2ccc(Br)cn2)C1c1ccc(F)cc1 (configuration not stated) | 20.5%
73 | O=C(CNC(=O)OCc1ccccc1)NCC(=O)N1CCCC1C(=O)OCc1ccccc1 (stereo not drawn) (Cbz-Gly-Gly-[ξP]-OBn) | 2.1%
74 | O=C(O)CCC(=O)N1CCC[C@H]1C(=O)O | 3.33%
75 | Cc1ccc(C(=O)CN(C(=O)c2ccc(Cl)c(Cl)c2)N2C(=O)C3C4C=CC(C4)C3C2=O)cc1 (configuration not stated) | -2.9%
76 | Cc1ccc2nc(SCC(=O)Nc3ccc4c(c3)CCC4)[nH]c2c1 | -0.04%
77 | O=C(CSc1ncc(S(=O)(=O)c2ccccc2)c(=O)[nH]1)Nc1ccccc1Cl | 28.8%
78 | Cc1ccc(NC(=O)CSc2ncc3ccccn23)cc1C | -1.12%
79 | Cc1ccc(NC(=O)CSc2ncn(-c3ccccc3)n2)cc1C | 3.12%
80 | O=C(CSc1ncccn1)Nc1ccc2c(c1)CCC2 | -3.11%
81 | CCCc1cc(=O)[nH]c(SCC(=O)Nc2ccc3c(c2)CCC3)n1 | 19.8%
82 | O=C(CSc1nc(-c2ccco2)cc(C(F)(F)F)n1)Nc1ccc2c(c1)CCC2 | 15.2%
83 | COc1cccc(NC(=O)CSc2ncc(S(=O)(=O)c3ccccc3)c(=O)[nH]2)c1 | 9.3%
84 | COc1cc(/C=C/C(=O)c2c(O)cc(C)oc2=O)cc(OC)c1O | 23.1%
85 | CCOC(=O)c1sc(NNC(=O)c2ccc(F)cc2)nc1C | 4.21%
86 | CC(=O)c1cc(-c2ccccc2)n(CC(=O)N2CCC(N3CCCCC3)CC2)c1C | 5.06%
87 | CCOCc1nc(C)c(Cl)c(NS(=O)(=O)c2ccc(N)cc2)n1 | -2.71%
88 | CCCCCCCCn1c(N2CCN(c3cccc(Cl)c3)CC2)nc2c1c(=O)[nH]c(=O)n2C | 0.06%
89 | COc1ccc(NC(=O)CSc2nc3c(c(=O)[nH]2)CCC3)cc1OC | 7.54%
90 | CCCn1c(SCC(=O)Nc2ccc3c(c2)CCC3)n[nH]c1=O | 24.5%
91 | Cc1ccc(NC(=O)CSc2n[nH]c(-c3ccncc3)n2)cc1C | 13.3%
92 | COc1ccc2nc(SCC(=O)Nc3ccc4c(c3)CCC4)[nH]c2c1 | 5.26%
